# From the supplement of paper PMC8728848
# Many of the other results were omitted from the sample, so the strongest signals are more common in it than they were.
# B1: Mermaid1 (Stilbonema majum) (protein)
# chain: MGSSHHHHHHSSGLVPRGSHMAASGWLRSPQGTVVKLYRRSLSWSKADEFCKDVDGRLVVDRTADMHLFLIKNVLKEKKSRVWVGLRRTAPHSRTWIWSDGTRQNEDDLDANLWLRDEPNDAAGEEECALFMYSPWEKAWGLNDYLCRGGCRSYQFICEKWIR
# Tests used:
# Assay in all cases: glycan array binding signal (z-score within array); higher = stronger binding
# Settings in all cases: glycan notation: IUPAC condensed, linker removed
# [1] = target: Fuc(a1-2)Gal(b1-3)GalNAc(a1-3)[Fuc(a1-2)]Gal(b1-4)Glc
# In short: (§1)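 Arrays were curated from the Consortium for Functional Glycomics database, 3228 in total, and kept only where the protein sequence was available. Binding is expressed as a within-array Z-score. This score was averaged across arrays of the same protein sequence at different concentrations or buffers and across linkers, and negative values can be read as non-binding.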
# [2] = target: Fuc(a1-2)Gal(b1-3)[Fuc(a1-4)]GlcNAc
# In short: as §1
# Fuc(a1-2)Gal(b1-4)Glc6S = target: Fuc(a1-2)Gal(b1-4)Glc6S
# In short: as §1
# [3] = target: Fuc(a1-2)Gal(b1-4)GlcNAc(b1-2)Man(a1-3)[Fuc(a1-2)Gal(b1-4)GlcNAc(b1-2)Man(a1-6)]Man(b1-4)GlcNAc(b1-4)[Fuc(a1-6)]GlcNAc
# In short: as §1
# [4] = target: Fuc(a1-2)Gal(b1-4)GlcNAc(b1-6)GalNAc
# In short: as §1
# [5] = target: Fuc(a1-2)Gal(b1-4)[Fuc(a1-3)]GlcNAc
# In short: as §1
# [6] = target: Fuc(a1-2)Gal6S(b1-3)GlcNAc6S
# In short: as §1
# Fuc(a1-2)Gal6S(b1-4)Glc = target: Fuc(a1-2)Gal6S(b1-4)Glc
# In short: as §1
# [7] = target: Fuc(a1-2)[Gal(a1-3)]Gal(b1-3)GalNAc
# In short: as §1
# [8] = target: Fuc(a1-2)[Gal(a1-3)]Gal(b1-3)GlcNAc(b1-2)Man(a1-3)[Fuc(a1-2)[Gal(a1-3)]Gal(b1-3)GlcNAc(b1-2)Man(a1-6)]Man(b1-4)GlcNAc(b1-4)GlcNAc
# In short: as §1
# [9] = target: Fuc(a1-2)[Gal(a1-3)]Gal(b1-3)GlcNAc(b1-2)Man(a1-3)[Fuc(a1-2)[Gal(a1-3)]Gal(b1-3)GlcNAc(b1-2)Man(a1-6)]Man(b1-4)GlcNAc(b1-4)[Fuc(a1-6)]GlcNAc
# In short: as §1
# [10] = target: Fuc(a1-2)[Gal(a1-3)]Gal(b1-4)GlcNAc(b1-2)Man
# In short: as §1
# [11] = target: Fuc(a1-3)[Gal(b1-4)]GlcNAc(b1-2)Man(a1-3)[Fuc(a1-3)[Gal(b1-4)]GlcNAc(b1-2)Man(a1-6)]Man(b1-4)GlcNAc(b1-4)GlcNAc
# In short: as §1
# [12] = target: Fuc(a1-3)[Gal(b1-4)]GlcNAc(b1-3)Gal(b1-4)[Fuc(a1-3)]GlcNAc(b1-3)Gal(b1-4)[Fuc(a1-3)]GlcNAc
# In short: as §1
# [13] = target: Fuc(a1-3)[Gal3S(b1-4)]Glc
# In short: as §1
# [14] = target: Gal(a1-3)Gal(b1-3)[Fuc(a1-4)]GlcNAc(b1-2)Man(a1-3)[Gal(a1-3)Gal(b1-3)[Fuc(a1-4)]GlcNAc(b1-2)Man(a1-6)]Man(b1-4)GlcNAc(b1-4)GlcNAc
# In short: as §1
# [15] = target: Gal(a1-3)Gal(b1-4)GlcNAc(b1-2)Man
# In short: as §1
# [16] = target: Gal(a1-3)Gal(b1-4)GlcNAc(b1-6)GalNAc
# In short: as §1
# [17] = target: Gal(b1-3)GlcNAc(a1-6)Gal(b1-4)GlcNAc
# In short: as §1
# [18] = target: Gal(b1-3)GlcNAc(b1-2)[Gal(b1-3)GlcNAc(b1-6)]Man(a1-6)[Gal(b1-3)GlcNAc(b1-2)Man(a1-3)]Man(b1-4)GlcNAc(b1-4)GlcNAc
# In short: as §1
# [19] = target: Gal(b1-3)GlcNAc(b1-3)Gal(b1-4)GlcNAc(b1-2)[Gal(b1-3)GlcNAc(b1-3)Gal(b1-4)GlcNAc(b1-6)]Man(a1-6)[Gal(b1-3)GlcNAc(b1-3)Gal(b1-4)GlcNAc(b1-2)Man(a1-3)]Man(b1-4)GlcNAc(b1-4)[Fuc(a1-6)]GlcNAc
# In short: as §1
# [20] = target: Gal(b1-3)GlcNAc(b1-3)Gal(b1-4)GlcNAc(b1-3)Gal(b1-4)GlcNAc(b1-2)[Gal(b1-3)GlcNAc(b1-3)Gal(b1-4)GlcNAc(b1-3)Gal(b1-4)GlcNAc(b1-6)]Man(a1-6)[Gal(b1-3)GlcNAc(b1-3)Gal(b1-4)GlcNAc(b1-3)Gal(b1-4)GlcNAc(b1-2)Man(a1-3)]Man(b1-4)GlcNAc(b1-4)[Fuc(a1-6)]GlcNAc
# In short: as §1
# [21] = target: Gal(b1-3)[Neu5Ac(a2-6)]GlcNAc(b1-4)Gal(b1-4)Glc
# In short: as §1
# Gal(b1-4)Gal = target: Gal(b1-4)Gal
# In short: as §1
# [22] = target: Gal(b1-4)GalNAc(a1-3)[Fuc(a1-2)]Gal(b1-4)GlcNAc
# In short: as §1
# [23] = target: Gal(b1-4)GlcNAc(b1-2)Man(a1-3)[Man(a1-6)]Man(b1-4)GlcNAc(b1-4)GlcNAc
# In short: as §1
# [24] = target: Gal(b1-4)GlcNAc(b1-2)[Gal(b1-4)GlcNAc(b1-4)]Man(a1-3)[Gal(b1-4)GlcNAc(b1-2)Man(a1-6)]Man(b1-4)GlcNAc(b1-4)GlcNAc
# In short: as §1
# [25] = target: Gal(b1-4)GlcNAc(b1-2)[Gal(b1-4)GlcNAc(b1-4)]Man(a1-3)[GlcNAc(b1-4)][Gal(b1-4)GlcNAc(b1-2)[Gal(b1-4)GlcNAc(b1-6)]Man(a1-6)]Man(b1-4)GlcNAc(b1-4)GlcNAc
# In short: as §1
# [26] = target: Gal(b1-4)GlcNAc(b1-2)[Gal(b1-4)GlcNAc(b1-6)]Man(a1-6)[Gal(b1-4)GlcNAc(b1-2)Man(a1-3)]Man(b1-4)GlcNAc(b1-4)GlcNAc
# In short: as §1
# [27] = target: Gal(b1-4)GlcNAc(b1-3)Gal(b1-4)GlcNAc(b1-2)[Gal(b1-4)GlcNAc(b1-3)Gal(b1-4)GlcNAc(b1-6)]Man(a1-6)[Gal(b1-4)GlcNAc(b1-3)Gal(b1-4)GlcNAc(b1-2)Man(a1-3)]Man(b1-4)GlcNAc(b1-4)GlcNAc
# In short: as §1
binder,measurement,setting,value
B1,glycan array binding signal (z-score),[1],-0.132
same,glycan array binding signal (z-score),[2],-0.578
same,glycan array binding signal (z-score),Fuc(a1-2)Gal(b1-4)Glc6S,2.97
same,glycan array binding signal (z-score),[3],3.06
same,glycan array binding signal (z-score),[4],-0.219
same,glycan array binding signal (z-score),[5],0
same,glycan array binding signal (z-score),[6],1.58
same,glycan array binding signal (z-score),Fuc(a1-2)Gal6S(b1-4)Glc,-0.65
same,glycan array binding signal (z-score),[7],3.08
same,glycan array binding signal (z-score),[8],-0.403
same,glycan array binding signal (z-score),[9],-0.259
same,glycan array binding signal (z-score),[10],-0.732
same,glycan array binding signal (z-score),[11],-0.717
same,glycan array binding signal (z-score),[12],-0.381
same,glycan array binding signal (z-score),[13],0.419
same,glycan array binding signal (z-score),[14],2.49
same,glycan array binding signal (z-score),[15],-0.331
same,glycan array binding signal (z-score),[16],-0.176
same,glycan array binding signal (z-score),[17],0.067
same,glycan array binding signal (z-score),[18],-0.787
same,glycan array binding signal (z-score),[19],4.98
same,glycan array binding signal (z-score),[20],6.8
same,glycan array binding signal (z-score),[21],-0.953
same,glycan array binding signal (z-score),Gal(b1-4)Gal,3.2
same,glycan array binding signal (z-score),[22],1.62
same,glycan array binding signal (z-score),[23],2.41
same,glycan array binding signal (z-score),[24],0.823
same,glycan array binding signal (z-score),[25],-1.01
same,glycan array binding signal (z-score),[26],-0.567
same,glycan array binding signal (z-score),[27],4.04
